We go through 15 compounds from PubChem BioAssay AID720518 (National Center for Advancing Translational Sciences (NCATS), 2013).

Structures are written as SMILES. Records with an inconclusive call do not appear. A call without a number means that no potency is given here. Calls of active or inactive are those of the source. The call rests on the fitted dose curve.
Potency means the concentration at half of the fitted maximal effect.

This test is described as follows: qHTS for Inhibitors of Cell Surface uPA Generation: Wild-type Protective Antigen (WT-PrAg) Counterscreen for Cherry-picked Compounds. Conditions: cells, WT protective antigen toxicity counterscreen; series mostly up to 115 µM. For orientation: Quantitative high-throughput screening tests each substance at several concentrations.
Consider `O=C(CSc1nnnn1-c1cccc(F)c1)Nc1nc2ccccc2s1`, for which the Potency result is “inactive”. Consider `COc1ccc(CC(=O)NNS(=O)(=O)c2ccccc2[N+](=O)[O-])cc1OC`, for which the Potency entry is “inactive”.

On to `O=C(C[C@H]1C[C@H](C(=O)N2CCOCC2)[C@@]2(CCC3CCCC3)c3[nH]c4cc(-c5ccco5)ccc4c3CCN2C1=O)NCc1cccc(C(F)(F)F)c1`, for which the Potency entry is “inactive”. The figure for `CC(C)C1Oc2ccccc2N(CC(=O)NC2CCCCC2)C1=O` (stereo not given) is 36.9 µM (active); for `C[n+]1c2cc(N)ccc2cc2ccc(N)cc21` it is “inactive”.

For `CC(=O)c1ccc(NC(=O)CN2CCN(c3ccccc3)CC2)cc1`, the Potency entry was “inactive”.

With `C=C(C(=O)O)C1CCC2(C)CCCC(C)(O)C2C1` (stereo not given), the Potency entry was “inactive”. With `CC1(C)S[C@@H]2[C@H](NC(=O)C(C(=O)O)c3ccccc3)C(=O)N2[C@H]1C(=O)O` (stereo not given in full) the entry was “inactive”; with `CCOCCCn1c(SCC(=O)Nc2oc(C)c3c(C)n[nH]c(=O)c23)nc2ccccc2c1=O`, “inactive”. In the case of `C[C@@H](C(=O)Nc1ccc2ccccc2c1)[C@@H]1C[C@@]1(C)[C@@H](NC(=O)c1cccnc1)c1ccccc1`, the Potency result was “inactive”.

In the case of `O=C(CCc1ccccc1)NNC(=O)c1cccc(F)c1`, the Potency entry is “inactive”. Consider `Clc1ccc(-c2nc3ccccn3c2CN2CCSCC2)cc1`, for which the Potency entry was “inactive”. The entry for `Cn1cccc1Cc1nnc(SCC(=O)Nc2ccc3c(c2)OCCO3)n1-c1ccc(F)cc1` is “inactive”.

Turning to `Cc1cc(C)cc(NC(=O)C(OC(=O)c2ccc(O)cc2)c2ccccc2)c1` (stereo not given), the Potency result was “inactive”.

Turning to `C[C@H](O)[C@@H]1C(=O)N2CCc3ccc(-c4cccc(F)c4)cc3[C@@H]2C[C@@H]1N(C)C(=O)C(C)(C)C`, the Potency entry was “inactive”.
